Columns and labels:
Experiment in all cases: cross-link between two proteins; cross-linking mass spectrometry
[1] = molecular target: Large ribosomal subunit protein uL23 (UniProt P0ADZ0)
[2] = molecular target: Small ribosomal subunit protein uS14 (UniProt P0AG59)
[3] = molecular target: Large ribosomal subunit protein bL25 (UniProt P68919)
[4] = molecular target: Small ribosomal subunit protein bS1 (UniProt P0AG67)

Large ribosomal subunit protein uL29, P0A7M6
listed as a hit [1]: yes

Small ribosomal subunit protein uS3, P0A7V3
listed as a hit [2]: yes

Large ribosomal subunit protein uL16, P0ADY7
listed as a hit [3]: yes

Small ribosomal subunit protein bS18, P0A7T7
listed as a hit [4]: yes

Large ribosomal subunit protein bL31, P0A7M9
listed as a hit [2]: yes

Large ribosomal subunit protein bL9, P0A7R1
listed as a hit [3]: yes

Reference: publication PMC12615815
